Where “and” joins values, the source holds several entries; their conditions need not be identical. Identical values can stand only once. Results filed as inconclusive are left out. Calls of active or inactive are those of the source. Unless noted, the call rests on the fitted dose curve; in most records, active means well fitted curve in the direction sought with a large enough effect; inconclusive means small, poorly fitted or top-dose-only effect, or another doubt; inactive means no such curve, though single readings can be large; an effect the other way counts as inactive or inconclusive.
How the values were obtained:
[1] = qHTS profiling for inhibitors of Plasmodium falciparum (3D7) proliferation (AID 743322; call rule not given here;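 further: infected erythrocytes exposed to compound for 72 h before lysis; 100% = DMSO vehicle wells and 0% = 0.29 µM artemisinin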); settings: P. falciparum 3D7 proliferation; at 28.7 µM (top of the series) unless noted
Procedure, shortened: (§1)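 Erythrocytes infected with P. falciparum (0.3% parasitemia, 2.5% hematocrit) incubated with compounds 72 h at 37 C, 5% CO2. Lysis with saponin/Triton buffer containing SYBR Green I, overnight at room temperature in the dark; DNA fluorescence (485/535 nm) normalised to 0.29 uM artemisinin and DMSO.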

[2] = qHTS profiling for inhibitors of Plasmodium falciparum (DD2) proliferation (AID 743323; call rule not given here); settings: lower = more inhibition; at 28.7 µM (top of the series) unless noted
Procedure, shortened: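 Parasite DNA quantified by SYBR Green fluorescence (ex 485, em 535 nm) after saponin/Triton lysis and overnight dark incubation. Cultures: 0.3% parasitemia, 2.5% hematocrit, 72 h, 37 C; data scaled between DMSO and 0.29 uM artemisinin.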

[3] = qHTS profiling for inhibitors of Plasmodium falciparum (HB3) proliferation (AID 743324); settings: Plasmodium falciparum HB3 blood-stage proliferation; at 28.7 µM (top of the series) unless noted;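 further: 100% = DMSO vehicle wells and 0% = artemisinin-treated control wells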
Procedure, shortened: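 P. falciparum HB3 grown in erythrocytes (0.3% parasitemia, 2.5% hematocrit final) with compound for 72 h at 37 C, 5% CO2. Parasite DNA detected by SYBR Green after saponin/triton lysis overnight; normalized to 0.29 uM artemisinin and DMSO.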

[4] = qHTS profiling of the MIPE4 collection as inhibitors of Plasmodium falciparum (3D7) proliferation (AID 743344; call rule not given here;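 further: scaled between DMSO vehicle wells and 0.29 µM artemisinin as full inhibition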); settings: P. falciparum 3D7 in erythrocytes, SYBR Green DNA fluorescence, 72 h; at 28.5 µM (top of the series) unless noted
Procedure, shortened: as §1

[5] = qHTS profiling of the MIPE4 collection as inhibitors of Plasmodium falciparum (DD2) proliferation (AID 743345; call rule not given here); settings: P. falciparum Dd2 in erythrocytes, SYBR Green DNA, 72 h; at 28.5 µM (top of the series) unless noted
Procedure, shortened: as §1

[6] = qHTS profiling of the MIPE4 collection as inhibitors of Plasmodium falciparum (HB3) proliferation (AID 743347; call rule not given here;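 further: plate controls were DMSO vehicle wells for no effect and artemisinin wells for full effect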); settings: P. falciparum HB3 in erythrocytes, SYBR Green DNA, 72 h; at 28.5 µM (top of the series) unless noted
Procedure, shortened: as §1

[7] = Cell Proliferation Assay Versus the ED40515 IL2 Dependent ATL cell lines (AID 1053195; calls by dose curve); settings: ED40515 IL2-dependent ATL cells
Procedure, shortened: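 IL2-dependent ED40515 ATL cells grown with IL2, 1000 cells/well in phenol red-free RPMI + 5% FBS, exposed 48 hours at 37C. Viability by CellTiter-Glo luminescence after 15 min at RT; 9.2 uM bortezomib as control.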

[8] = High-throughput drug toxicity screening in the BPDCN cell line Gen2.2 (AID 1224824; call rule not given here;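 further: cells exposed to compounds for 48 h before reading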); settings: Gen2.2 BPDCN cells; at 45.8 µM (top of the series) unless noted
Procedure, shortened: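 Gen2.2 cells (500/well) in phenol red-free RPMI with 10% FBS were exposed to compounds for 48 h at 37 °C, 5% CO2. Viability was read by CellTiter-Glo luminescence and normalized to DMSO (100%) and 9.2 uM bortezomib (0%).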

[9] = High-throughput drug toxicity screening in the BPDCN cell line Cal-1 (AID 1224825; call rule not given here); settings: Cal-1 BPDCN cell viability, qHTS; at 45.8 µM (top of the series) unless noted
Procedure, shortened: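 Cal-1 cells, 500 per well in phenol-red-free RPMI with 10% FBS, exposed to compounds for 48 hours at 37C, 5% CO2. Viability read by CellTiter-Glo luminescence; percent activity normalized to DMSO (100%) and 9.2 uM bortezomib final (0%).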

[10] = qHTS assay for measurement of the activity of small molecule inhibitors on Zika virus induced Caspase-3 activity in human iPSC derived neural progenitor cells (hNPCs) (AID 1224857); further: % of control where 0% means no effect; nearly all actives have a fitted effect of over 65% in size
Procedure, shortened: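 In medium with heparin 2 ug/ml and cyclopamine 2 uM, hNPCs (350 cells/well) received compound for one hour and then Zika virus at 2 FFU/cell; caspase activity was measured by Caspase-Glo 3/7 luminescence 6 h post-infection.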

[11] = qHTS assay for measurement of the activity of small molecule inhibitors on Zika virus induced Caspase-3 activity in human astrocytoma cells (AID 1224859);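 further: plate controls were ZIKV-infected untreated cells for no effect and uninfected cells for full effect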
Procedure, shortened: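 A cell-based luminescent caspase-3/7 assay used SNB-19 cells infected with ZIKV (2 FFU/cell) for 6 h following 1 h compound pretreatment.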

[12] = qHTS Screen of the MIPE 4.0 Collection Against Ewings Sarcoma (RDES) (AID 1259252); further: potency means the concentration at half of the fitted maximal effect; nearly all actives have a fitted effect of over 35% in size
Procedure, shortened: (§2)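 Viability screen: 48 h incubation at 37C, 95% humidity, 5% CO2 with serially titrated compound, followed by CellTiter-Glo readout.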

[13] = qHTS Screen of the MIPE 4.0 Collection Against Ewings Sarcoma (TC71) (AID 1259253); further: nearly all actives have a fitted effect of over 40% in size; further: potency means the concentration at half of the fitted maximal effect
Procedure, shortened: as §2

[14] = qHTS Screen of the MIPE 4.0 Collection Against Ewings Sarcoma (EW8) (AID 1259255); further: potency means the concentration at half of the fitted maximal effect; nearly all actives have a fitted effect of over 35% in size
Procedure, shortened: as §2

[15] = qHTS Assay for Identifying Gametocytocidal Compounds (AID 743244);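 further: on the % scale 0 is the no-effect control and ±100 the full control effect; actives lower the fluorescent signal which means gametocytes are killed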; settings: P. falciparum 3D7 stage III-V gametocytes, alamarBlue, 72 h; max response: stronger effect = lower value
Procedure, shortened: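 In this qHTS viability screen, late-stage 3D7 gametocytes are incubated with compound for 72 h, then with alamarBlue for 24 h; reduced resorufin fluorescence marks killing.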

[16] = Cell Proliferation Assay Versus the ED40515 IL2 Independent ATL cell lines (AID 1053194; calls by dose curve); settings: ED40515 IL2-independent ATL cells
Procedure, shortened: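 Log-phase ED40515 cells grown without IL-2, 1000 cells/well in phenol red-free RPMI with 5% FBS, exposed to drugs 48 h at 37C. Viability read as CellTiter-Glo luminescence after 15 min at RT; DMSO and 9.2 uM bortezomib as controls.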

[17] = qHTS profiling of the MIPE4 collection as inhibitors of Plasmodium falciparum (DD2) proliferation (Rep 2) (AID 743346; call rule not given here); settings: P. falciparum Dd2 in erythrocytes, SYBR Green DNA, 72 h; at 28.5 µM (top of the series) unless noted
Procedure, shortened: as §1

[18] = molecular target: Hexokinase-4 (Homo sapiens) + Glucokinase regulatory protein (Homo sapiens) (UniProt P35557+Q14397); assay: qHTS assay for inhibitors of recombinant human GCK-GKRP interaction: HTRF assay (AID 743207);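 further: 0% = DMSO with GCK present and -100% = DMSO wells lacking GCK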
Hexokinase-4 (Homo sapiens) + Glucokinase regulatory protein (Homo sapiens), sequence (P35557 whole entry, looked up): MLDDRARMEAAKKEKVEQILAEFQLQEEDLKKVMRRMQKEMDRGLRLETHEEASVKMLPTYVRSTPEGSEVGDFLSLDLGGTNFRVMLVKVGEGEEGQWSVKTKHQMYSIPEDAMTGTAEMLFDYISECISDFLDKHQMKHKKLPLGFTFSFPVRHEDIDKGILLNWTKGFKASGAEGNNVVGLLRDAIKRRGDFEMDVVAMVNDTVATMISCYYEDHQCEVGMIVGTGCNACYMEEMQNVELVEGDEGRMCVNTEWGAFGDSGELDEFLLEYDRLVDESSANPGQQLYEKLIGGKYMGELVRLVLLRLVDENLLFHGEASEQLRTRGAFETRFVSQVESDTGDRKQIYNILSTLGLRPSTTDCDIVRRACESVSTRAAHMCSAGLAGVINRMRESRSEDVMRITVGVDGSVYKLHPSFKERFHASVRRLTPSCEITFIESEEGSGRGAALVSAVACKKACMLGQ
Hexokinase-4 (Homo sapiens) + Glucokinase regulatory protein (Homo sapiens), sequence (Q14397 whole entry, looked up): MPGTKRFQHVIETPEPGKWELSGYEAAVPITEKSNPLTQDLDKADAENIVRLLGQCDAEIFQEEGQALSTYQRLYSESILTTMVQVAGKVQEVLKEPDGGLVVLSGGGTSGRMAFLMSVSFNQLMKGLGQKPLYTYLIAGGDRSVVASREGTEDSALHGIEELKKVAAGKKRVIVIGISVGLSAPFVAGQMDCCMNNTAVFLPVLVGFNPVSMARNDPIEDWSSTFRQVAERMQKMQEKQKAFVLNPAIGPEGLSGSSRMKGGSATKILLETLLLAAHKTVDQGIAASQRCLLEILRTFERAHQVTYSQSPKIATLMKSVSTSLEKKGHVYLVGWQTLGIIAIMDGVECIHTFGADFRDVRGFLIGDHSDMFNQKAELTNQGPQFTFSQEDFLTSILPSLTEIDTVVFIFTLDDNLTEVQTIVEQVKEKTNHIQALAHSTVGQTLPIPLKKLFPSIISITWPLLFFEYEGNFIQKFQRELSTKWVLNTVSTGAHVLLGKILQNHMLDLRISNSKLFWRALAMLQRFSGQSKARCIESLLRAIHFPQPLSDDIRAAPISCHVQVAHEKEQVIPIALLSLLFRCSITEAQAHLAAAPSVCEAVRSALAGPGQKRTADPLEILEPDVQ
Procedure, shortened: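 GST-GCK and FLAG-GKRP (5 nM each) were combined with 2 uM S6P in pH 7.1 Hepes/MgCl2/KCl/DTT buffer, then compound and anti-FLAG XL665/anti-GST K antibodies were added. After 60 min at room temperature, HTRF 665/615 nm emission was read.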

[19] = qHTS assay for cell viability of HEK293 cells (AID 743288); settings: ATP luminescence (CellTiter-Glo), 18 h; max response: stronger effect = lower value; further: on the % scale 0 is the no-effect control and ±100 the full control effect; nearly all actives have a fitted effect of over 50% in size
Procedure, shortened: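 Parental HEK293 cells were seeded at 2,000 cells/well, rested at least 5 h at 37 C, then exposed to compounds in DMSO for 18 h at 37 C. Viability was read as ATP-dependent luciferase luminescence after 30 min at room temperature.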

[20] = qHTS assay for cell viability of the p53RE-bla HCT-116 cell line (AID 743292); further: potency means the concentration at half of the fitted maximal effect; nearly all actives have a fitted effect of over 55% in size
Procedure, shortened: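 CellSensor p53RE-bla HCT-116 cells, 4,000/well, preincubated 5 h at 37 C, then exposed to compounds in DMSO for 16 h at 37 C. Viability read as CellTiter-Glo luminescence (intracellular ATP) after 30 min at room temperature.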

Row | SMILES | remaining parasite growth % (stronger effect = lower value) [1] | activity, percent of control [2] | remaining proliferation (% of control), lower = more inhibition [3] | parasite growth, % of DMSO control [4] | parasite growth remaining, % of DMSO control (lower = more inhibition) [5] | growth, % of control [6] | Potency [7] | cell viability, % of control (lower = more cytotoxic) [8] | viability (% of control) [9] | Potency [10] | Potency [11] | Potency [12] | Potency [13] | Potency [14] | max response [15] | Potency [16] | parasite growth, % of control (lower = inhibition) [17] | outcome [18] | max response [19] | Potency [20]
1 | CCOc1cc(N2CCC(O)CC2)ccc1Nc1ncc2c(n1)N(C)c1ccccc1C(=O)N2C | 6.85% | 1.46% | -0.346% | 4.46% | 7.18% | 5.43% | 11.8 µM (active) | 6.39% | 2.19% | inactive | inactive | 20.9 µM (active) | 16.6 µM (active) | 23.5 µM (active) | – | – | – | – | – | –
2 | CC1(C)CNc2cc(NC(=O)c3cccnc3NCc3ccncc3)ccc21 | 70.1% | 68.6% | 5.63% | 53.8% | 86.3% | 30.1% | 23.5 µM (active) | 230% | 69.9% | inactive | – | 1.05 µM (active) | 2.35 µM (active) | 23.5 µM (active) | -7.52% (inactive) | 33.2 µM (active) | – | – | – | –
3 | O=c1[nH]c(-c2ccc(C(F)(F)F)cc2)nc2c1CSCC2 | 106% | 103% | 29.8% | 74.2% | 93.9% | 86.7% | 26.4 µM (active) | 117% | 114% | inactive | inactive | 23.5 µM (active) | – | 20.9 µM (active) | 12% (inactive) | – | 74.7% | – | – | –
4 | CCCc1nn(C)c2c(=O)[nH]c(-c3cc(S(=O)(=O)N4CCN(C)CC4)ccc3OCC)nc12 | 98.3% | 102% | 61.6% | 21.3% | 17.2% | 24.6% | 37.2 µM (active) | 91.7% | 81.8% | inactive | – | 14.8 µM (active) | 13.2 µM (active) | – | – | – | 51.4% | – | – | –
5 | CCC(C)(C)C(=O)O[C@H]1C[C@@H](C)C=C2C=C[C@H](C)[C@H](CC[C@@H]3C[C@@H](O)CC(=O)O3)[C@H]21 | 116% [at 9.63 µM] | 96.4% [at 9.63 µM] | 86.8% [at 9.63 µM] | 6.94% | 42% | 3.36% | 3.17 µM (active) | 26.7% | 59.6% | inactive | inactive | 23.5 µM (active) | 11.8 µM (active) | 18.7 µM (active) | – | – | 13.8% | – | – | –
6 | CC(C)(Sc1ccc(CCN(CCCCC2CCCCC2)C(=O)NC2CCCCC2)cc1)C(=O)O | 98.9% | 100% | 92.7% | 65.2% | 91.6% | 78.8% | – | 75.1% | 7.76% | inactive | inactive | 14.8 µM (active) | inactive | 4.69 µM (active) | 7.17% (inactive) and -0.948% (inactive) | – | – | inactive | -6.91% (inactive) | 12.6 µM (active)
7 | CS(=O)(=O)Oc1ccc2c(NC(N)=O)c(C(=O)c3ccc(Cl)cc3Cl)oc2c1 | 75.4% | 83.2% | 94.7% | 49.8% | 82.7% | 13.6% | 16.6 µM (active) | 153% | 13.2% | inactive | – | 11.8 µM (active) | 14.8 µM (active) | 23.5 µM (active) | 25% (inactive) | – | 33.3% | – | – | –
